# Data as given in publication PMC9911399, “Two distinct binding modes provide the RNA-binding protein RbFox with extraordinary sequence specificity”.
# Changes are numbered by the printed parent chain; changes in the protein carry UniProt numbers. In all, about 16,000 sequences were measured (“ka relative to ugcaugu”: median about 0.0091, highest 2% from about 0.032 on). For the sample, the highest values were picked, then their nearest neighbours and some sequences at random.
# T1: RBFOX1 RRM (Homo sapiens, UniProt Q9NWB1 109-208)
# T1 sequence: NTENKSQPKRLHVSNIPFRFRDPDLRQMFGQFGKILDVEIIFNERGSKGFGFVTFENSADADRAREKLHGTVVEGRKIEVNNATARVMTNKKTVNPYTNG
# B1: UCGCAGG (DNA:RNA)
# RNA: GGGAGACCGGAAUUCAGAUUGUCCUCGCAGGUUAAAUCCCGUCGUAGCCACCA
# DNA 1: CAATCTGAATTCCGGTCTCCC
# DNA 2: TGGTGGCTACGACGGGATT
# B2: UACAUAC (DNA:RNA)
# RNA: B1 RNA with C26A, G27C, C28A, A29U, G30A, G31C
# DNA 1: CAATCTGAATTCCGGTCTCCC
# DNA 2: TGGTGGCTACGACGGGATT
# B3: GGUAUUA (DNA:RNA)
# RNA: GGGAGACCGGAAUUCAGAUUGUCCGGUAUUAUUAAAUCCCGUCGUAGCCACCA
# DNA 1: CAATCTGAATTCCGGTCTCCC
# DNA 2: TGGTGGCTACGACGGGATT
# B4: GGUAAUG (DNA:RNA)
# RNA: B3 RNA with U29A, A31G
# DNA 1: CAATCTGAATTCCGGTCTCCC
# DNA 2: TGGTGGCTACGACGGGATT
# B5: UUAGUUG (DNA:RNA)
# RNA: B3 RNA with G25U, G26U, U27A, A28G, A31G
# DNA 1: CAATCTGAATTCCGGTCTCCC
# DNA 2: TGGTGGCTACGACGGGATT
# B6: AUGCCAC (DNA:RNA)
# RNA: B1 RNA with U25A, C26U, A29C, G30A, G31C
# DNA 1: CAATCTGAATTCCGGTCTCCC
# DNA 2: TGGTGGCTACGACGGGATT
# B7: GUUACCC (DNA:RNA)
# RNA: B3 RNA with G26U, U29C, U30C, A31C
# DNA 1: CAATCTGAATTCCGGTCTCCC
# DNA 2: TGGTGGCTACGACGGGATT
# B8: UGGUGCU (DNA:RNA)
# RNA: B1 RNA with C26G, C28U, A29G, G30C, G31U
# DNA 1: CAATCTGAATTCCGGTCTCCC
# DNA 2: TGGTGGCTACGACGGGATT
# B9: UGGGUGA (DNA:RNA)
# RNA: B3 RNA with G25U, U27G, A28G, U30G
# DNA 1: CAATCTGAATTCCGGTCTCCC
# DNA 2: TGGTGGCTACGACGGGATT
# B10: UGGGGCG (DNA:RNA)
# RNA: B1 RNA with C26G, C28G, A29G, G30C
# DNA 1: CAATCTGAATTCCGGTCTCCC
# DNA 2: TGGTGGCTACGACGGGATT
# B11: UGGCGUU (DNA:RNA)
# RNA: B1 RNA with C26G, A29G, G30U, G31U
# DNA 1: CAATCTGAATTCCGGTCTCCC
# DNA 2: TGGTGGCTACGACGGGATT
# B12: CCCUGGG (DNA:RNA)
# RNA: B1 RNA with U25C, G27C, C28U, A29G
# DNA 1: CAATCTGAATTCCGGTCTCCC
# DNA 2: TGGTGGCTACGACGGGATT
# B13: UGGGCGU (DNA:RNA)
# RNA: B1 RNA with C26G, C28G, A29C, G31U
# DNA 1: CAATCTGAATTCCGGTCTCCC
# DNA 2: TGGTGGCTACGACGGGATT
# B14: CCUGGUG (DNA:RNA)
# RNA: B3 RNA with G25C, G26C, A28G, U29G, A31G
# DNA 1: CAATCTGAATTCCGGTCTCCC
# DNA 2: TGGTGGCTACGACGGGATT
# B15: CUGGGUG (DNA:RNA)
# RNA: B1 RNA with U25C, C26U, C28G, A29G, G30U
# DNA 1: CAATCTGAATTCCGGTCTCCC
# DNA 2: TGGTGGCTACGACGGGATT
# B16: UGGGUGC (DNA:RNA)
# RNA: B1 RNA with C26G, C28G, A29U, G31C
# DNA 1: CAATCTGAATTCCGGTCTCCC
# DNA 2: TGGTGGCTACGACGGGATT
# B17: CUAAUAC (DNA:RNA)
# RNA: B3 RNA with G25C, G26U, U27A, U30A, A31C
# DNA 1: CAATCTGAATTCCGGTCTCCC
# DNA 2: TGGTGGCTACGACGGGATT
# B18: UUAAUCA (DNA:RNA)
# RNA: B3 RNA with G25U, G26U, U27A, U30C
# DNA 1: CAATCTGAATTCCGGTCTCCC
# DNA 2: TGGTGGCTACGACGGGATT
# B19: UUUGCUU (DNA:RNA)
# RNA: B3 RNA with G25U, G26U, A28G, U29C, A31U
# DNA 1: CAATCTGAATTCCGGTCTCCC
# DNA 2: TGGTGGCTACGACGGGATT
# B20: CCAAUGG (DNA:RNA)
# RNA: B1 RNA with U25C, G27A, C28A, A29U
# DNA 1: CAATCTGAATTCCGGTCTCCC
# DNA 2: TGGTGGCTACGACGGGATT
# Molecular target: T1, RBFOX1 RRM
# Assay: EMSA; HiTS-Eq, 1 nM pool, 10 min; buffer printed only for the single-RNA assays: 10 mM Tris pH 7.5, 150 mM NaCl, 3.4 mM EDTA, 0.001% NP-40, 30 C
# Details: tags: His6 N-terminal (pET28a); label: 5' 32P
# How it was run: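 Relative association constants, normalised to the cognate motif, were derived by comparing read counts of each RNA species with those of the control reaction. The RNA sequenced was the free fraction, separated by 8% native PAGE after a 10 min equilibration in 50 µL of 1 nM 5′-radiolabelled RNA (7 randomized nucleotides) with increasing concentrations of purified wild-type or mutant RbFox RRM.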
row,Binder,binding signal
1,B1,0.0168 KA relative to UGCAUGU
2,B2,0.00108 KA relative to UGCAUGU
3,B3,0.00455 KA relative to UGCAUGU
4,B4,0.0152 KA relative to UGCAUGU
5,B5,0.0187 KA relative to UGCAUGU
6,B6,0.0065 KA relative to UGCAUGU
7,B7,0.0047 KA relative to UGCAUGU
8,B8,0.0292 KA relative to UGCAUGU
9,B9,0.0273 KA relative to UGCAUGU
10,B10,0.0294 KA relative to UGCAUGU
11,B11,0.0221 KA relative to UGCAUGU
12,B12,0.00714 KA relative to UGCAUGU
13,B13,0.0388 KA relative to UGCAUGU
14,B14,0.0199 KA relative to UGCAUGU
15,B15,0.0408 KA relative to UGCAUGU
16,B16,0.0429 KA relative to UGCAUGU
17,B17,0.00176 KA relative to UGCAUGU
18,B18,0.00562 KA relative to UGCAUGU
19,B19,0.0228 KA relative to UGCAUGU
20,B20,0.00975 KA relative to UGCAUGU
